The values that follow come from PubChem BioAssay.

Some of the results follow. Unmarked numbers belong to inactive results. The source made the active and inactive calls.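 Rule for the calls, unless noted: active = activation above the solvent-only control well mean plus 3 SD, set per plate batch (cut at about 110% in these data); inactive = the rest.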

System in one experiment: not listed separately
Kind of experiment: enhancement of NF-kB transcriptional signalling – cell-based, HEK293T, luciferase luminescence, TNF-alpha, counter-screen for STAT1 activator project (AID 1306;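 active = activation above the mean of solvent-only control wells plus 3 SD, set per campaign, cut at about 130% in these data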;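 note: TNF-alpha given at a submaximal dose yielding about 80% of full reporter signal; values are well signal over median control so 100% means no change and 0% no light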). The note with it: HEK293T NF-kB luciferase reporter, TNF-alpha stimulated, at 5.7 µM, hits give high values, 100% = TNF-alpha with vehicle only.
As for `Cc1cccc(N=Nc2c(O)[nH]c3ccc(F)cc23)c1`, the activation (% of control) was 135% (active).
The same measure, in the same setting: for `O=C(NCCCn1ccnc1)c1cc(-c2ccccc2)on1` the value was 165% (active); for `c1cnc(Nc2nc(-c3ccc4ccccc4c3)cs2)nc1`, 139% (active); for `CCc1ccc(NC2Nc3cc(C)nn3S2)cc1` (stereo not given), 141% (active).
Still for that read-out and setting: with `O=C(Nc1ccc(Cl)cn1)c1cnn2cccnc12` the figure was 128%.
Still for that read-out and setting: for `Cc1noc(C)c1/C=N/Nc1ccc2ccccc2n1` the value was 141% (active); for `CC(=O)Nc1cccc(-c2csc(Nc3cccc(C)n3)n2)c1`, 144% (active); for `Nc1ncc(-c2cc3ccccc3oc2=O)s1`, 124%.
Turning to `Cc1[nH]n(-c2ccccc2)c(=O)c1/C=N/NC(=O)c1ccoc1C`, the activation (% of control) is 117%.
Consider `COc1ccc2nc(NC(=O)c3ccc(Br)s3)sc2c1`, for which the activation (% of control) was 134% (active).
The same measure, in the same setting: for `Clc1ccc(Nc2nc(-c3cccs3)cs2)nc1` the value was 149% (active); for `O=C(c1cc(-c2cccs2)on1)N1CCCCC1`, 125%.
Consider `CC1CN/C(=C\C(=O)c2ccc(Br)cc2)C(=O)N1` (stereo not given), for which the activation (% of control) is 117%.
With `CCNc1nc(-c2cc3ccccc3o2)cs1`, the activation (% of control) is 121%.
On the same count and under the same terms, with `Cc1ccc(NC(=O)Nc2ccc3oc(C)nc3c2)cc1` the figure was 128%; with `CN(C)c1ccnc2sc(C(=O)c3ccccc3)c(N)c12`, 126%; with `COc1ccc(/C=N/Nc2nc3ccccc3c(=O)[nH]2)cc1`, 119%.
For the compound `NC(=O)Cc1ccc2sc(-c3ccccc3)nc2c1`, the activation (% of control) was 126%.
On the same count and under the same terms, with `CC(=O)c1sc(NC(=O)c2ccc(C)cc2)nc1C` the figure was 123%; with `CC(C)c1ccc(NC(=O)NC2CCCCC2)cc1`, 128%; with `COc1ccc2nc(SCc3ccccc3)nc(C)c2c1`, 141% (active).
The same measure, in the same setting: with `COc1ccc(CS(=O)/C(Cl)=C(/Cl)C(=O)Nc2ccc(OC)nc2)cc1` (stereo not given) the figure was 67.4%.
Still for that read-out and setting: for `CN1C(=O)/C(=C/C=C2\SCCN2C)OC1=S` the value was 132%.
In the case of `O=C(Nc1ccc2c(c1)CCC2)c1ccc(Br)s1`, the activation (% of control) is 137% (active).
Same read-out and setting: for `CCn1c(/C=C/c2ccc([N+](=O)[O-])o2)nc2ccccc2c1=O` the value was 156% (active); for `Cc1ccc(NC(=O)c2csc3c2CCCC3)cc1`, 140% (active).
The same measure, in the same setting: with `COc1ccc(C2Nc3ccccc3C(=O)N2c2ccc(Cl)cc2)cc1Cn1cc([N+](=O)[O-])cn1` (stereo not given) the figure was 112%; with `COc1ccc(-c2csc(-c3cccs3)n2)cc1OC`, 136% (active); with `Cc1ccccc1Nc1nc(N)nc(CSc2ccccc2)n1`, 126%.
Take `COc1ccc(NC(=O)/C(Cl)=C(/Cl)S(=O)Cc2ccc(C)cc2)cn1` (stereo not given): the activation (% of control) was 51.5%.
Still for that read-out and setting: for `Cc1ccc(NC(=O)Nc2ccccc2)c(Br)c1` the value was 124%.
As to `COc1ccc(-c2csc(Cc3nc(O)cs3)n2)cc1`, the activation (% of control) is 150% (active).
Still for that read-out and setting: for `c1ccc(Nc2nc(-c3ccncc3)cs2)nc1` the value was 126%; for `CCOC(=O)/C(C#N)=C/c1ccc(N2CCCCC2)cc1`, 140% (active); for `Cc1cc2nc(SCCN3CCOCC3)[nH]c2cc1C`, 119%.
Same read-out and setting: with `CCOc1ccc2nc(C(=O)N3CCCC(C)C3)sc2c1` (stereo not given) the figure was 133%; with `Cc1cccc(NC(=O)Nc2ccc3c(c2)OCO3)n1`, 133% (active); with `COc1ccc(-n2nnnc2-c2nc3ccccc3s2)cc1`, 117%.
On to `Cc1cc(C)c2nc(NC(=O)C3CCCO3)sc2c1` (stereo not given), for which the activation (% of control) is 138% (active).
Same read-out and setting: for `COc1ccccc1-c1cc(C(=O)N2CCCCC2)no1` the value was 137% (active).

The next experiment concerns the target Signal transducer and activator of transcription 3 (Homo sapiens) (UniProt P40763). Kind of experiment: enhancers of IL-6 STAT3 transcription – U3A cells, luciferase, luminescence, counter-screen for STAT1 activator project, confirmation (AID 1316).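 Note: 0% = no luminescence and 100% = median IL-6 plus DMSO wells; higher means more STAT3 reporter activation so hits are non-selective activators.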 The note with it: U3A cells STAT3-luciferase reporter, IL-6, luminescence; at 5.7 µM; hits give high values; 100 = IL-6 alone, no compound effect; cells lack STAT1.
Turning to `Cc1cccc(N=Nc2c(O)[nH]c3ccc(F)cc23)c1`, the activation (% of control) is 109%.
On the same count and under the same terms, for `O=C(NCCCn1ccnc1)c1cc(-c2ccccc2)on1` the value was 132% (active).
Still for that read-out and setting: with `c1cnc(Nc2nc(-c3ccc4ccccc4c3)cs2)nc1` the figure was 105%; with `CCc1ccc(NC2Nc3cc(C)nn3S2)cc1` (stereo not given), 126% (active).
With `O=C(Nc1ccc(Cl)cn1)c1cnn2cccnc12`, the activation (% of control) is 111% (active).
Still for that read-out and setting: for `Cc1noc(C)c1/C=N/Nc1ccc2ccccc2n1` the value was 149% (active).
Same read-out and setting: for `CC(=O)Nc1cccc(-c2csc(Nc3cccc(C)n3)n2)c1` the value was 106%; for `Nc1ncc(-c2cc3ccccc3oc2=O)s1`, 110%; for `Cc1[nH]n(-c2ccccc2)c(=O)c1/C=N/NC(=O)c1ccoc1C`, 108%.
Turning to `COc1ccc2nc(NC(=O)c3ccc(Br)s3)sc2c1`, the activation (% of control) was 99.8%.
On the same count and under the same terms, with `Clc1ccc(Nc2nc(-c3cccs3)cs2)nc1` the figure was 133% (active).
On the same count and under the same terms, for `O=C(c1cc(-c2cccs2)on1)N1CCCCC1` the value was 105%; for `CC1CN/C(=C\C(=O)c2ccc(Br)cc2)C(=O)N1` (stereo not given), 87.3%.
For `CCNc1nc(-c2cc3ccccc3o2)cs1`, the activation (% of control) is 103%.
The same measure, in the same setting: with `Cc1ccc(NC(=O)Nc2ccc3oc(C)nc3c2)cc1` the figure was 102%; with `CN(C)c1ccnc2sc(C(=O)c3ccccc3)c(N)c12`, 109%.
The same measure, in the same setting: for `COc1ccc(/C=N/Nc2nc3ccccc3c(=O)[nH]2)cc1` the value was 102%; for `NC(=O)Cc1ccc2sc(-c3ccccc3)nc2c1`, 108%; for `CC(=O)c1sc(NC(=O)c2ccc(C)cc2)nc1C`, 94.7%.
In the case of `CC(C)c1ccc(NC(=O)NC2CCCCC2)cc1`, the activation (% of control) is 129% (active).
The same measure, in the same setting: with `COc1ccc2nc(SCc3ccccc3)nc(C)c2c1` the figure was 107%.
The same measure, in the same setting: with `COc1ccc(CS(=O)/C(Cl)=C(/Cl)C(=O)Nc2ccc(OC)nc2)cc1` (stereo not given) the figure was 105%; with `CN1C(=O)/C(=C/C=C2\SCCN2C)OC1=S`, 118% (active).
Consider `O=C(Nc1ccc2c(c1)CCC2)c1ccc(Br)s1`, for which the activation (% of control) was 114% (active).
On to `CCn1c(/C=C/c2ccc([N+](=O)[O-])o2)nc2ccccc2c1=O`, for which the activation (% of control) is 102%.
On the same count and under the same terms, with `Cc1ccc(NC(=O)c2csc3c2CCCC3)cc1` the figure was 111% (active); with `COc1ccc(C2Nc3ccccc3C(=O)N2c2ccc(Cl)cc2)cc1Cn1cc([N+](=O)[O-])cn1` (stereo not given), 120% (active); with `COc1ccc(-c2csc(-c3cccs3)n2)cc1OC`, 114% (active).
The same measure, in the same setting: with `Cc1ccccc1Nc1nc(N)nc(CSc2ccccc2)n1` the figure was 127% (active); with `COc1ccc(NC(=O)/C(Cl)=C(/Cl)S(=O)Cc2ccc(C)cc2)cn1` (stereo not given), 103%.
Same read-out and setting: with `Cc1ccc(NC(=O)Nc2ccccc2)c(Br)c1` the figure was 89.8%.
Regarding `COc1ccc(-c2csc(Cc3nc(O)cs3)n2)cc1`, the activation (% of control) is 124% (active).
On the same count and under the same terms, with `c1ccc(Nc2nc(-c3ccncc3)cs2)nc1` the figure was 126% (active); with `CCOC(=O)/C(C#N)=C/c1ccc(N2CCCCC2)cc1`, 108%; with `Cc1cc2nc(SCCN3CCOCC3)[nH]c2cc1C`, 121% (active).
On the same count and under the same terms, with `CCOc1ccc2nc(C(=O)N3CCCC(C)C3)sc2c1` (stereo not given) the figure was 97.8%; with `Cc1cccc(NC(=O)Nc2ccc3c(c2)OCO3)n1`, 121% (active).
Still for that read-out and setting: for `COc1ccc(-n2nnnc2-c2nc3ccccc3s2)cc1` the value was 111% (active).
Consider `Cc1cc(C)c2nc(NC(=O)C3CCCO3)sc2c1` (stereo not given), for which the activation (% of control) is 195% (active).
On the same count and under the same terms, for `COc1ccccc1-c1cc(C(=O)N2CCCCC2)no1` the value was 116% (active).
